# In the library only some 1.7% were active in any assay of this set; here they are far more common.
# GLP1R cytotox – cytotoxic in the GLP-1 receptor inverse agonist counter-screen | HEK293 cAMP-luciferase reporter cells, luminescence, 24 h | 410,000 tested, 0.13% active | AID 624418 | Potency, µM (top dose mostly 38.3 µM), for the others: at the highest dose activity change, negative = inhibition, most hits filed as inhibitors;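 note: loss of luciferase light is scored as toxicity; % is set by controls: 0 for no effect and ±100 for the full control effect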
#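 To flag toxic compounds, the library was rerun on cells for 24 hr at 37 deg C and 5% CO2. Viability-linked luminescence was captured 12 min after adding luciferase detection reagent.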
# PTHR1 ag – PTHR1 (human) receptor agonism; Q03431; HEK293 GP2 PTHR1 cells, GloSensor cAMP luminescence, 1 h; Potency, µM (titrated, usually from 115 µM), inactives show at the highest dose activation, usual class: activators; 410,000 tested, 0.075% active; AID 743266; note: nearly all actives have a fitted effect of over 55% in size
#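 HEK-293-derived GP2 cells expressing PTHR1 and a GloSensor cAMP reporter, 3,000/well, plated overnight, given luciferin plus IBMX (each 0.5 mM as added) for 1 h at 37 °C, then compound for 1 h at 37 °C. Luminescence was read after 15 min at room temperature.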
# GLP1R inv ag – inverse agonists of human GLP-1 receptor | HEK293 GLP-1R CRE-luciferase, luminescence, 24 h; GLP-1R form is constitutively active | Potency, µM (doses to about 38.3 µM), for inactives: top-dose activity change, negative = inhibition, actives largely listed as inhibitors | 410,000 tested, 1.6% active | P43220; note: % is set by controls: 0 for no effect and ±100 for the full control effect; nearly all actives have a fitted effect of over 55% in size
# Target sequence (P43220 whole entry, looked up): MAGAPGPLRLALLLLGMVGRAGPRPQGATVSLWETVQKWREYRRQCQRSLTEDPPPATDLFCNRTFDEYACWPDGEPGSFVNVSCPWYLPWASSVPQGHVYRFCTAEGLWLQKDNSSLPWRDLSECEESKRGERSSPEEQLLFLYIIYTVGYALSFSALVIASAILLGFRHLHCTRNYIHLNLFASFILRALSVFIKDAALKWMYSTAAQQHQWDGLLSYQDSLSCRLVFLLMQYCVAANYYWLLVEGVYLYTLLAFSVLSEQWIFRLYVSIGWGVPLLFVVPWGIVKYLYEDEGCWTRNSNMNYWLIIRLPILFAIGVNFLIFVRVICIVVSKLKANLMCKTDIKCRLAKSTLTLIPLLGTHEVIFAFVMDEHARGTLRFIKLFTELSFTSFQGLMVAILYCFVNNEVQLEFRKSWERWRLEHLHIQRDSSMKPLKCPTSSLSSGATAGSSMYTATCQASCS
#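 Inverse agonists were sought by their lowering of basal cAMP reporter luciferase output in HEK293 cells stably carrying constitutively active human GLP-1R, after 24 h compound treatment.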
# GLP-1R agonist – GLP-1 receptor (human) agonism | Potency, µM (top dose mostly 45.6 µM), without a hit: top-dose activation, usual class: activators | 380,000 tested, 0.007% active | HEK293 GLP-1R CRE-luciferase, luminescence, 4-6 h; cells express a hypersensitive GLP-1R form | P43220 | AID 624172; note: % of control where 0% means no effect
# * hit, by the source's call; i = inactive; ? = inconclusive; . = no result shown; [ ] = another dose, or the depositor's remark. Calls come from the whole dose curve; as a rule, active = well fitted curve in the direction sought with a large enough effect; inconclusive = small, poorly fitted or top-dose-only effect, or another doubt; inactive = no such curve, though single readings can be large; an effect the other way counts as inactive or inconclusive. Potency is the fitted concentration of half-maximal effect.
SMILES,GLP1R cytotox,PTHR1 ag,GLP1R inv ag,GLP-1R agonist
CCn1c(C)c(C2N3CC4(C)CN2CC(C)(C3)C4=O)c2ccccc21 (configuration not stated),4%,-10%,-2%,.
COc1ccc(C(=O)c2ccc(Br)cc2)c2ccccc12,-8%,-12%,?,0%
O=S(=O)(c1ccsc1)N1CC=C(c2ccccc2)CC1,0%,-41%,-8%,17%
NNC(=O)c1cccc(COc2ccc(Br)cc2)c1,-16%,-18%,5µM*,-2%
CC(=O)OCC(=O)[C@@]12OC(C)(C)O[C@@H]1C[C@H]1[C@H]3C[C@H](F)C4=CC(=O)C=C[C@@]4(C)[C@]3(F)[C@H](O)C[C@@]12C,.,.,.,0%[19.8 µM]
O=C(O)CCC(=O)OCCN(Cc1ccc(Oc2ccc([N+](=O)[O-])cc2)cc1)C(=O)C(Cl)Cl,-3%,-71%,-2%,6%
CCOC(=O)c1cccc(NC(=O)CCn2c(-c3ccc(F)cc3)cc(C(=O)OCC)c2C)c1,-1%,i,10µM*,.
Cc1ccc(CN(Cc2ccco2)C(=O)COc2cccc(C)c2C)o1,4%,-9%,11µM*,.
CCn1ncc(CN2CCCC(C(=O)Nc3cccc(-c4cc5ccccc5[nH]4)c3)C2)c1C (configuration not stated),?,-31%,3.5µM*,2%
CN=C(Nc1ccc(Br)cc1)SC1CC(=O)N(c2ccc(OC)cc2)C1=O (configuration not stated),9%,-7%,11µM*,12%
CC1CN(C(=O)CCC(=O)Nc2cc(F)ccc2F)c2ccccc2S1 (configuration not stated),10%,-21%,?,.
CCC/C=C/c1ccc(CN2C(CC(C)C)C(=O)N(Cc3cn(CCC4OCCO4)nn3)CCS2(=O)=O)cc1 (configuration not stated),-18%,-1%,?,-3%
CCCCn1cc2c(c1-c1ccccc1Br)c(=O)n(C)c(=O)n2C,5%,i,8%,.
O=C(CSCc1ccc(F)cc1)NCc1ccc2c(c1)OCO2,-2%,i,?,3%
CCN(CC)CCNC(=O)c1ccc(NC(=O)c2cccc(S(=O)(=O)N3c4ccccc4CC3C)c2)cc1 (configuration not stated),?,i,5.6µM*,24%
Cc1cc(OCCNCCO)cc(C)c1Cl,82%,-15%[57.5 µM],8.9µM*,0%
Cc1cccc(NC(=O)CCc2c(C)nc3c(c(C)nn3C(C)(C)C)c2C)c1C,-1%,-21%,1%,-3%
CC(C(=O)Nc1ccc(C#N)cc1)N(C)CC(=O)Nc1ccccc1Br (configuration not stated),-5%,-8%,11µM*,2%
CCCCSCCCNC(=O)CN1C(=O)c2cccnc2Oc2ccc(Cl)cc21,-1%,i,-15%,.
Cc1onc(-c2ccccc2Cl)c1C(=O)Nc1nc2c(s1)CCCC2,-1%,-3%,10µM*,-7%
CN1CCN(C(=S)c2cn(Cc3cccc(F)c3)c3ccccc23)CC1,-13%,-5%,?,10%
CCOC(=O)c1cc2c(=O)n3ccccc3nc2n(CC2CCCO2)c1=NC(=O)c1ccccc1OCC (configuration not stated),258%,-25%,6%,.
Cc1cc(C)cc(NC(=S)Nc2ccccn2)c1,?,i,?,-1%
COc1cc(/C=N/NS(=O)(=O)c2ccc3ccccc3c2)ccc1OCc1ccc(C(=O)O)cc1,5%,-27%,2.5µM*,-9%
O=C(Nc1ncccc1O)c1ccc2c(c1)OCCO2,-13%,-37%,6%,-11%
SMILES,GLP1R cytotox,PTHR1 ag,GLP1R inv ag,GLP-1R agonist
Cc1cccc(NC(=O)c2cc(-c3ccc(C)s3)nc3ccccc23)n1,-4%,-42%,10µM*,-14%
COc1cccc(N2CCN(C(=O)c3ccc(NC(=O)c4nsc5ccccc45)cc3)CC2)c1,0%,-93%,8.9µM*,.
C[Si](C)(C)O[Si](C)(C)C,.,.,.,11%
CCNc1nc(NCC)nc(OCCOC(=O)c2ccccc2)n1,-1%,-4%[57.5 µM],10%,8%
O=C(NC(NC(=S)Nc1ccc(Cl)c(Cl)c1)C(Cl)(Cl)Cl)c1ccco1 (configuration not stated),?,i,3.5µM*,-37%
CCC(C)(C)C1CCC2(CC1)NC(=O)N(CC(=O)NC(C)CCc1ccccc1)C2=O (configuration not stated),14%,i,3.5µM*,6%
O=C(Nc1nc2ccccc2n1CCN1CCOCC1)c1ccc(COc2ccccc2Br)o1,3.5µM*,-23%,?,13%
CCCn1c(=O)c2c(nc3n2CCCN3CCc2ccccc2)n(C)c1=O,6%,-39%,?,16%
C1=CCN(c2nc(N3CCOCC3)nc(N3CCCc4ccccc43)n2)CC1,1%,-12%,11µM*,7%
N#Cc1ccc(CSc2nnc(-c3c[nH]c4ccccc34)n2-c2ccccc2)cc1,-28%,-42%,6.3µM*,7%
Cc1nc(N2CCN(c3ccccn3)CC2)c2c(C)c(C(=O)Nc3c(C)cc(Br)cc3C)sc2n1,4%,-4%,2µM*,-3%
O=C(OCCOc1cccc(Cl)c1)c1cc(S(=O)(=O)N2CCCCC2)ccc1N1CCOCC1,-2%,-16%,5.6µM*,-1%
COc1ccc(C2c3ccc4ccccc4c3Oc3ncn(CCCO)c(=N)c32)cc1 (configuration not stated),?,-11%,5.6µM*,16%
CCOC(=O)c1ccccc1NC(=O)CSc1cn(CC(=O)N2CCCCCC2)c2ccccc12,3%,-36%,?,.
O=C(Nc1ccc(Cl)cc1)C1CCN(S(=O)(=O)c2ccc(Br)s2)CC1,-15%,-17%,?,.
CCN1CCN(CCC(=O)Nc2cc(OC)cc(OC)c2)CC1,0%,-2%,8%,-29%
O=C(CCS(=O)(=O)c1ccc(F)cc1)Nc1nc(-c2ccccn2)cs1,?,i,?,0%
Cc1ccc(-c2cc(C(=O)O)n(Cc3ccccc3)n2)cc1,3%,i,6%,.
Cc1ccc(NC(=O)C2SC(=Nc3ccccc3)C(C(=O)Nc3ccc(Cl)cc3)=C2N)cc1 (configuration not stated),-6%,i,?,0%
O=C(CCCN1CCN(c2ccc(F)cc2)CC1)NC1c2ccccc2CSc2ccccc21 (configuration not stated),.,.,.,7%
O=C(Nc1nc2c(s1)CCCC2)c1cccs1,-16%,-39%,10µM*,-8%
Cc1cccc(OCC(=O)N(Cc2ccc(N(C)C)cc2)Cc2ccco2)c1C,2%,-85%,10µM*,.

# Assay outcomes as filed in PubChem BioAssay.
